# Reference: PubChem BioAssay AID1347416 (National Center for Advancing Translational Sciences (NCATS), 2020)
# Screen size: about 4,100 compounds; about 1,600 (39%) were called active. Not shown: some 25% with an inconclusive outcome. Some of the results follow. A number with no mark means an inactive call. The call rests on the fitted dose curve; in most records, active means well fitted inhibition curve with a large enough effect; inconclusive means small, poorly fitted or top-dose-only effect; inactive means no such curve, though single readings can be large or run the other way.
# Test: qHTS Validation assay for Inhibitors of Plasmodium falciparum Dd2 growth in vitro; further: nearly all actives have a fitted effect of over 70% in size
# Settings: P. falciparum Dd2 in RBCs, SYBR Green growth, 72 h; series mostly up to 28.7 µM; activity change, negative = inhibition: at the top concentration
# How it was run: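 P. falciparum Dd2-infected red blood cells (2.5% hematocrit, 0.3% parasitemia) grown 72 h at 37 °C under 5% O2 with compounds in a titration, 29 uM to 0.5 nM final. Growth read as SYBR Green-1 fluorescence after ~16 h lysis; artesunate 300 nM as positive control.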
# On the % scale 0 is the no-effect control and ±100 the full control effect; potency means the concentration at half of the fitted maximal effect.
SMILES,Potency,"activity change, negative = inhibition"
Cc1cc(OCCn2cc(C(=O)c3ccco3)c3ccccc32)ccc1Cl,5.31 µM (active),
O=C(Cc1ccc(O)cc1)N1CC(CNc2ccccc2)C2(C1)CN(c1ccccc1)C2 (configuration not stated),0.243 µM (active),
COC(=O)[C@H](Cc1ccc(OC)cc1)NC(=O)[C@H]1CN(C(=O)c2ccc(N(C)C)cc2)CCN1C(=O)C1CCCCC1,0.668 µM (active),
c1ccc(-c2nc(-c3ccncc3)no2)c(OC2CCN(C3CCCC3)C2)c1 (configuration not stated),15 µM (active),
COc1ccc(CCNC(=O)CCn2c(=O)c3ccccc3n(Cc3cc(C)ccc3C)c2=O)cc1OC,,10.4%
c1csc(-c2nc3nccc(-c4cc5ccccc5o4)n3n2)c1,,16.8%
O=c1c2ccccc2c(C=Nc2cccc(S(=O)(=O)NC3=NCCCCC3)c2)c(O)n1Cc1ccccc1,13.3 µM (active),
Nc1cc2ccncc2c2ccccc12,0.266 µM (active),
Cc1occc1C(=O)N1CCN(C(c2ccccc2)c2ccccc2)CC1,10.6 µM (active),
CCOc1ccc(C(=O)Nc2cccc(NC(=O)c3ccc(C(C)(C)C)cc3)c2)cc1Br,,1.12%
CN(C)c1ncc([N+](=O)[O-])cc1C(F)(F)F,,19.7%
Cc1noc(C)c1CSc1nc2sc3c(c2c(=O)n1C)CCCC3,8.41 µM (active),
COc1ccc(C2=NOC3(CCN([S+](=O)([O-])c4cccc(OC)c4)C3)C2)cc1 (configuration not stated),,7.53%
CN(C(=O)CSc1nc2ccc(NC(=O)CCc3ccccc3)cc2s1)c1ccccc1,13.3 µM (active),
Cc1cc(C(=O)Nc2cnn(Cc3ccc(Cl)cc3Cl)c2)no1,9.44 µM (active),
Cc1ccccc1-n1c(=O)/c(=C\c2ccco2)s/c1=C(/C#N)C(=O)Nc1ccccc1,5.31 µM (active),
CC(=O)N1CCc2cc(S(=O)(=O)CCC(=O)N3CCC(CCOc4ccccc4)C3)ccc21 (configuration not stated),,-21.9%
CCCN1CCN(CCCNC(=O)c2ccc3c(c2)sc2nc(-c4ccc(OC)cc4)cn23)CC1,4.73 µM (active),
CN(C)C[C@@H]1CN(S(C)(=O)=O)C[C@H]1NC(=O)c1ccccc1,,12.9%
Fc1ccc(N2CCN(Cc3cccn3-c3nnc(N4CCN(C5CCCCC5)CC4)s3)CC2)cc1,11.9 µM (active),
Cc1ccc(-c2nc(NC(=O)c3cc(C(C)(C)C)nn3C)sc2C)cc1Cl,10.6 µM (active),
CCOC(=O)C1=C(C)N=c2s/c(=C\c3ccc(OCC(=O)O)cc3)c(=O)n2C1c1ccccc1OC (configuration not stated),,-9.3%
COC(=O)c1ccc2c(=O)n(CCCCCC(=O)NCCc3ccccc3)c(=O)[nH]c2c1,,3.51%
COc1cc(OC)cc(-c2cc3nc4c(c(N5CCN(c6ncccn6)CC5)n3n2)CCCC4)c1,4.22 µM (active),

SMILES,Potency,"activity change, negative = inhibition"
O=C1NCN(c2ccccc2)C12CCN(CCCC(c1ccc(F)cc1)c1ccc(F)cc1)CC2,5.31 µM (active),
O=C(c1ccc(C(F)(F)F)cc1)N1CCC2(CC1)C(=NC1CCCCC1)NC(=O)N2c1cc(F)cc(F)c1,,-25.9%
CCOC(=O)C1(Cc2ccccc2C(F)(F)F)CCNCC1,,-24%
CC(=O)NCCc1ncc(C)n1C1CCC1,,-8.89%
CCCc1nnc(C[C@@H]2C[C@@H](C(C)C)[C@H](CN3CCC[C@H]3CO)C=C2C)o1,17.2 µM (active),
Cc1ccc(C(=O)Nc2cccc(NC(=O)c3ccc(C)c([N+](=O)[O-])c3)n2)cc1[N+](=O)[O-],15 µM (active),
COc1cccc(-c2cc3c(=O)n(CCNC(=O)c4cccc5[nH]ccc45)ccn3n2)c1,,-19.8%
Cc1cn2nc(C(=O)Nc3ccc4c(c3)OCCO4)cc2c(N2CCCC2)n1,,0%
COc1ccccc1C(=O)N[C@H]1[C@H](O)[C@H](O)C[C@@H]1c1cccnc1,,12.8% [at 43.1 µM]
CCOc1ccccc1Nc1nc2ccccc2nc1NS(=O)(=O)c1ccc(Cl)cc1,,-48.2%
COc1ccc(C(=O)N2CCc3nn(Cc4ccccc4)c(=O)n3CC2)cc1F,,8.65%
COc1ccc(-c2noc(CCCC(=O)N3CCCC3c3nc(C4CCOCC4)no3)n2)cc1OC (configuration not stated),,-2.3%
O=c1cc(-c2cccnc2)oc2c(-c3ccccc3Oc3ccccc3)nccc12,17.2 µM (active),
O=C(Nc1c(C(=O)N2CCN(c3ccc(F)cc3)CC2)oc2ccccc12)c1ccco1,,10%
CCc1noc(-c2cccn3c(CNC(=O)c4ccccc4F)nnc23)n1,,0%
CC(C)c1noc(-c2cccn3c(CNC(=O)c4cccc(Cl)c4)nnc23)n1,,-8.33%
CC(C)CN1C(=O)c2ccccc2C(C(=O)Nc2nccs2)C12CCCC2 (configuration not stated),8.41 µM (active),
COc1ccc(-n2nc3n(c2=O)CCN(C(=O)c2ccc(Cl)cc2)C3)cc1,,-20.5%
Cc1ccc(-c2cc(=O)c3cc(C)ccc3[nH]2)cc1,10.6 µM (active),
CC(C)CNC(=O)c1ccc2c(c1)NC(C)(CNc1ccccc1)CO2 (configuration not stated),,12.1% [at 43.1 µM]
CCOC(=O)C1(Cc2ccccc2Cl)CCNCC1,2.66 µM (active),
Cc1cn2nc(-c3nc(C4CCCN(C(=O)Cc5ccsc5)C4)no3)cc2c(=O)[nH]1 (configuration not stated),,2.56%
Cc1ccc(CN2CCc3nc(C4CC4)nc(-c4ccc(O)cc4)c3CC2)cc1,4.73 µM (active),
